PubChem BioAssay AID590 (National Center for Advancing Translational Sciences (NCATS), 2007)
Out of some 59,000 compounds screened, about 6,500 (11%) were called active. About 15% were inconclusive and are not listed. This is one part of a sample in which actives are shown more often than they occur. Cut-off read from the data, not from the text of the source: active = max dye-equivalent concentration above about 10 nM; inconclusive = mostly about 1.1 nM to 9.6 nM; inactive = weaker than that.

Experiment: qHTS Assay for Spectroscopic Profiling in A350 Spectral Region
Settings: Compound autofluorescence, 340/450 nm, Alexa 350 dye-equivalents; active compounds read high

SMILES | max dye-equivalent concentration
CCOC(=O)C1CCCCN1Cc1ccc(OC)c(OC)c1OC (centres undefined) | inactive
CCOC(=O)N1CC=C2C(C#N)=C(N)C(C#N)(C#N)[C@H](c3cccs3)[C@H]2C1 | 35 nM (active)
COc1ccccc1-c1nc(NCc2cccs2)c2ccccc2n1 | inactive
COC(=O)[C@H](Cc1ccccc1)NC(=O)N1CC(C)OC(C)C1 (some centres undefined) | inactive
c1ccc2c(Nc3ccncc3)nc(-c3ccc4c(c3)OCO4)nc2c1 | 11 nM (active)
CC1(N2CCOCC2)CC2(O)C(=[N+]1[O-])CCc1nonc12 (centres undefined) | inactive
O=C(Cn1c(=O)n(Cc2ccco2)c(=O)c2ccccc21)NCC1CCCO1 (centres undefined) | inactive
O=C(Oc1ccc2c(c1)CCC2)N1CCOCC1 | inactive
C=CCn1c(C)cc(C(=O)CN2C(=O)c3ccccc3C2=O)c1C | inactive
CCC(C(=O)NC1CCCC1)N(C(=O)c1snc(C(N)=O)c1N)c1ccc2c(c1)OCCO2 (centres undefined) | inactive
CC1(C)C/C(=C(/C#N)C(N)=O)CCO1 | inactive
CCN(CC)S(=O)(=O)c1cccc(C(=O)Nc2cc(C)nn2-c2nc(C)cc(C)n2)c1 | inactive
CC(C)c1nnc(NC(=O)C2CCCN2S(=O)(=O)c2ccc(Cl)cc2)s1 (centres undefined) | inactive
Clc1cccc(Cl)c1Cn1nnc(-c2cccs2)n1 | inactive
COc1cccc(NC(=O)c2ccccc2SC)c1 | inactive
Cc1cc(C)c2[nH]c(=O)c(C(c3nnnn3Cc3ccc4c(c3)OCO4)N3CCCC3)cc2c1 (centres undefined) | inactive
CCN(CC)c1ccc(C(=O)OCC(=O)c2ccco2)cc1 | inactive
Cc1c(C(=O)N2CCOCC2)[nH]c2ccc(OCc3ccccc3)cc12 | inactive
Cc1ccc(C)c(S(=O)(=O)N2CC(=O)Nc3ccccc32)c1 | inactive
CCCC(=O)Nc1ccc(C(=O)NCCCn2ccnc2)cc1 | inactive
Cc1cc(NC(=O)COn2nnc3ccccc32)no1 | inactive
O=C(Nc1cc(C(F)(F)F)ccc1Cl)c1cc(C2CC2)on1 | inactive

SMILES | max dye-equivalent concentration
CNC(=O)c1cc2c(ccc3ccccc32)oc1=N | 11000 nM (active)
CC(=O)NCCc1ccc(S(=O)(=O)N(C)C2CCS(=O)(=O)C2)cc1 (centres undefined) | inactive
COc1ccc2c(CC(=O)Nc3nnc(C4CC4)s3)coc2c1 | 12 nM (active)
O=S(=O)(NCc1cccnc1)c1ccc(Br)s1 | inactive
O=S(=O)(Nc1ccccc1N1CCOCC1)c1ccc(Cl)s1 | inactive
COc1ccc(-n2c(SCC(=O)NCc3cccs3)nnc2-c2ccoc2C)cc1 | 27 nM (active)
c1csc(CN2CCN(Cc3cccs3)C2c2cccs2)c1 | inactive
Cc1nc(Nc2ccc3c(c2)OCCO3)c2nnn(Cc3ccccc3Cl)c2n1 | 980 nM (active)
COC(=O)N1CCC2(CCCN(c3ccncc3)C2)CC1 | inactive
CC(C)NC(=O)N1CCCC2(CCN(C(=O)c3cccn3C)CC2)C1 | inactive
COc1ccc(CCNC(=O)C2CCN(c3nn4c(=O)cc(C)nc4s3)CC2)cc1OC | inactive
CN1CCC2(CC1)NC(=O)NC2=O | inactive
CN(Cc1ccco1)c1cc(-c2ccccc2C(F)(F)F)ncn1 | inactive
CCOC(=O)C1C(=O)C=C(c2ccc(OC)cc2)CC1c1ccco1 (centres undefined) | 11 nM (active)
Cc1ccc(S(=O)(=O)c2nc(NCCCn3ccnc3)sc2Cl)cc1 | inactive
Cc1ccc(Cc2nc(-c3cccc(C)c3)no2)cc1 | inactive
COc1ccc(CCn2nnnc2C(c2ccccc2)N2CCN(C)CC2)cc1OC (centres undefined) | inactive
CC(=O)c1cc(C#N)c(SCC(=O)C(C)(C)C)nc1C | inactive
O=C(O)c1ccc(-n2cccc2)cc1O | inactive
CCCCOC(=O)c1[nH]c(C)c(C(=O)OC)c1C | 450 nM (active)
CCCCC(=O)Nc1ccc2c(c1)OCCO2 | inactive
Cc1cc(NC(=O)c2cnn3cccnc23)n(-c2ccccc2)n1 | inactive

SMILES | max dye-equivalent concentration
CSCCC(NC(N)=O)C(=O)N(C)CC(=O)Nc1ccc(C)cc1 (centres undefined) | inactive
CCCOc1ccc(/C(O)=C2/C(=O)C(=O)N(CCN(C)C)C2c2ccc(OC)c(OC)c2)cc1 (centres undefined) | inactive
CCCSc1nc2c(c(=O)n(C)c(=O)n2C)n1Cc1ccc(C)cc1 | inactive
O=C(OCC(=O)N1CCCC1)c1ccco1 | inactive
O=C(c1cccs1)N1CCC(c2nc3ccccc3s2)CC1 | inactive
Cc1cc(C)c2nc(N3CCCC3)c(C#N)cc2c1 | 130 nM (active)
COc1ccc(Cc2nnc(NC(=O)Cc3cccs3)s2)cc1 | inactive
COC(=O)c1cnn2c(C(F)(F)F)cc(-c3ccco3)nc12 | 870 nM (active)
CC(C)OCCCNC(=O)C1CC(=O)N(C2CCCCCCC2)C1 (centres undefined) | inactive
CCN1C(=O)C(C(=O)NC(C)c2ccccc2)C2CC1(C)Oc1ccccc12 (centres undefined) | inactive
CCOc1ccccc1NC(=O)CCN1CCN(S(=O)(=O)c2ccc(OC)cc2)CC1 | inactive
N#Cc1c2c(c(-c3ccccc3)[nH]c1=O)CCCC2 | 20 nM (active)
Cc1cc(C)c2c(n1)nn1c(N3CCN(c4cccc(Cl)c4)CC3)cc(C)nc21 | 110 nM (active)
O=C(c1cc(C(F)(F)F)cc(C(F)(F)F)c1)N1CCC2(CCCN(c3ccccn3)C2)CC1 | inactive
NC(=O)CSC1=Nc2ccccc2C2=NC(CCC(=O)NCc3ccc(F)cc3)C(=O)N12 (centres undefined) | 420 nM (active)
CCc1nnc(NS(=O)(=O)c2ccc(NS(=O)(=O)c3ccccc3)cc2)s1 | inactive
CCOC(=O)CSc1nnc(CNC(=O)c2cccs2)n1-c1ccccc1 | inactive
CCCCOc1ccccc1/C=c1/sc2nc(-c3oc4ccccc4c3C)nn2c1=O | inactive
CC(C)=C(NC(=O)c1ccco1)C(=O)NCCc1nc2ccccc2[nH]1 | inactive
COc1c(F)c(F)c(-c2csc(N)n2)c(F)c1F | 15 nM (active)
COc1ccccc1-n1cnc2cc(NS(=O)(=O)c3ccccc3)ccc21 | inactive
Cc1onc(-c2ccccc2Cl)c1C(=O)NCCn1ccc2ccccc21 | inactive

SMILES | max dye-equivalent concentration
CC(=O)c1ccc(-n2nnnc2SCC(=O)N2CCN(C(=O)c3ccco3)CC2)cc1 | inactive
COc1cc2cc(CN(CCN3CCCC3)C(=O)Nc3ccccc3Cl)c(=O)[nH]c2cc1OC | 310 nM (active)
CC1CCCCC1NC(=O)CCS(=O)(=O)c1cccc2nonc12 (centres undefined) | inactive
CC(=O)OCC(=O)[C@@]1(O)CC[C@@H]2[C@H]3CCC4=CC(=O)C=C[C@]4(C)[C@]3(F)[C@@H](O)C[C@@]21C | inactive
CC(C)c1nc(N2CCOCC2)c(C#N)c2c1COC(C)(C)C2 | 150 nM (active)
CC(Sc1nncn1C)C(=O)Nc1ccccc1-c1ccccc1 (centres undefined) | inactive
CCc1nnc(NC(=O)c2c(O)c3c([nH]c2=O)CCCC3)s1 | inactive
CCOC(=O)Cc1c(C)nc2c(C#N)c(C)nn2c1C | 11 nM (active)
CC(C)(C)c1ccc(C(=O)CSc2ncn[nH]2)cc1 | inactive
Cc1ccc2c(C(=O)CN3CCCC3)c(C)[nH]c2c1 | inactive
C[C@H](NC(=O)NCCc1ccccc1)C(=O)O | inactive
O=C1CC(c2cccc(Br)c2)C2=C(CCCC2=O)N1 (centres undefined) | 44 nM (active)
CCOC(=O)N1CCN(C(=O)C2CCN(c3ncnc4c3sc3cccc(F)c34)CC2)CC1 | 18 nM (active)
CC1(C)C2CCC1(C)C(OC(=O)CCn1ccnc1)C2 (centres undefined) | inactive
CCS(=O)(=O)N1CCCC(C(=O)NCCCN(C)Cc2ccccc2)C1 (centres undefined) | inactive
O=C(CSc1nnc(-c2ccc(NS(=O)(=O)c3ccccc3)cc2)o1)NCC1CCCO1 (centres undefined) | inactive
O=S1(=O)CCN2C(=N1)SC1=C2CCN(Cc2ccccc2)C1 | inactive
C=CCNC(=O)C12CC3CC(C1)CC(C(=O)NCC=C)(C3)C2 | inactive
O=C(c1cccnc1NCc1ccccc1)N1CCOCC1 | inactive
O=C(NCc1ccccn1)c1c(O)c2c([nH]c1=O)CCCC2 | inactive
CC(=O)N1CSCC1C(=O)O (centres undefined) | inactive
COC(=O)c1cn(CC(=O)NCc2cccs2)c2ccccc12 | inactive

SMILES | max dye-equivalent concentration
Cc1ccc(NC2=NC(c3ccccc3)n3c(nc(C)cc3=O)N2)cc1 (centres undefined) | inactive
CC(C)NS(=O)(=O)c1ccc(CCC(=O)N2CCOCC2)cc1 | inactive
CC1Cc2ccccc2N1C(=O)Cn1cnc2ccccc2c1=O (centres undefined) | inactive
CN1CCN(c2ncc3nc(-c4ccc(Cl)cc4)c(=O)n(-c4ccccc4)c3n2)CC1 | 53 nM (active)
O=C(CSc1nnc(-c2ccncc2)n1C1CCCCC1)Nc1ccccc1 | inactive
Cc1noc(C)c1C(=O)Nc1ccccn1 | inactive
Cc1ccc2[nH]c(=O)c(-c3nc4c(C)cccn4c3NCc3ccco3)cc2c1 | inactive
O=C(N1CCOCC1)N1CCOCC1 | inactive
CN(CCC#N)c1ncnc2scc(-c3ccccc3)c12 | inactive
COc1ccc2c(c1)C(C)=CC(C)(C)N2C(=O)CNCc1ccc2c(c1)OCO2 | inactive
CC(CN1CCCCC1)OC(=O)c1ccccc1Cl (centres undefined) | inactive
COc1ccc(-c2noc(CN(C)S(=O)(=O)c3ccc(C)cc3)n2)cc1 | inactive
Cc1noc(NS(=O)(=O)c2ccc(N3CC(O)=C(c4ccccc4)C3=N)cc2)c1C | inactive
COc1ccc(OC)c(NC(=O)Cn2c(=O)oc3ccccc32)c1 | inactive
O=C(CCC(=O)c1cccs1)NCc1ccccc1 | inactive
Cn1c(=O)[nH]c(=O)c2c1nc(N(CCO)Cc1ccccc1)n2Cc1ccccc1Cl | inactive
CCC(=O)Nc1cccc(NC(=O)c2cccnc2)c1 | inactive
N#CC1=C(N)C(C#N)(C#N)[C@H](c2ccsc2)[C@H]2COCC=C12 | 17 nM (active)
CC(C)Cc1nc(N2CCOCC2)c(C#N)c2c1CCC2 | 62 nM (active)
COc1ccccc1Nc1ncnc2c1oc1ccccc12 | 84 nM (active)
CCOC(=O)NCc1ccc2c(c1)OCO2 | inactive
